The values that follow come from PubChem BioAssay (NCATS).

A short description of assay [1]: NS1 protein of Zika virus - qHTS assay to identify small molecule inhibitors in human HEK 293 cells (AID 1347053). Note: nearly all actives have a fitted effect of over 55% in size. Note: potency is the fitted concentration of half-maximal effect. An outline of the steps:
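Compound-treated (1 h pre-infection) HEK 293 cells infected with ZIKV MR766, MOI = 0.5; after 24 h at 37 C, NS1 read by TR-FRET; data normalized to uninfected and infected controls.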

Assay [2] can be described thus: qHTS of pediatric cancer cell lines to identify multiple opportunities for drug repurposing: Primary screen for TC32 cells (AID 1347089). Note: nearly all actives have a fitted effect of over 60% in size. An outline of the steps:
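qHTS, TC32, 48 h drug treatment, CellTiter-Glo luminescence as a proxy for metabolically active cells; primary top concentration 46 µM (MIPE 11-pt, NPC 8-pt); confirmatory 11-pt.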

A short description of assay [3]: qHTS of pediatric cancer cell lines to identify multiple opportunities for drug repurposing: Primary screen for SJ-GBM2 cells (AID 1347091). Note: potency is the fitted concentration of half-maximal effect. The essentials:
(§1)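 Cell viability, CellTiter-Glo luminescence; 500-1,000 cells/well, 8- or 11-point titration, 48 h compound exposure at 37 degrees C, 5% CO2. Controls: DMSO neutral, bortezomib 2.3 µM final as positive.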

Assay [4] can be described thus: qHTS of pediatric cancer cell lines to identify multiple opportunities for drug repurposing: Primary screen for A673 cells (AID 1347092). Note: nearly all actives have a fitted effect of over 45% in size. Note: potency is the fitted concentration of half-maximal effect. An outline of the steps: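 Luminescence from CellTiter-Glo, taken after 15 min at room temperature, served as the proxy for metabolically active cells following 48 h treatment. Both potency and efficacy were taken from curves fitted to the titration data.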

Assay [5] is described as follows: qHTS of pediatric cancer cell lines to identify multiple opportunities for drug repurposing: Primary screen for SK-N-MC cells (AID 1347093). Note: potency is the fitted concentration of half-maximal effect. An outline of the steps:
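Metabolically active cells were quantified by ATP-dependent luminescence (CellTiter-Glo, 15 min at room temperature) following 48 h treatment. Cells had been plated at 500-1,000 per well and settled for 5 h beforehand.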

Assay [6] is described as follows: qHTS of pediatric cancer cell lines to identify multiple opportunities for drug repurposing: Primary screen for DAOY cells (AID 1347090). Note: nearly all actives have a fitted effect of over 55% in size. Note: potency is the fitted concentration of half-maximal effect. An outline of the steps:
as §1

Records with an inconclusive call do not appear. Activity calls are given as the source filed them. Calls come from the whole dose curve; as a rule, active = well fitted curve in the direction sought with a large enough effect; inconclusive = small, poorly fitted or top-dose-only effect, or another doubt; inactive = no such curve, though single readings can be large; an effect the other way counts as inactive or inconclusive.

For the compound `O=C(Nc1c(Cl)cncc1Cl)c1ccc(OC(F)F)c(OCC2CC2)c1`, the Potency entry in assay [1], in assay [2], in assay [3] and in assay [4] was “inactive” throughout.
Consider `CC(C)=CC[C@@H](O)C1=CC(=O)c2c(O)ccc(O)c2C1=O`, for which the Potency entry in assay [1] and in assay [2] was “inactive” in each case. Moreover, the values for the Potency in assay [3], in assay [4] and in assay [5] were 1.05 µM (active), 0.935 µM (active) and 1.05 µM (active), respectively.
In the case of `CCOC1OC(=O)C[C@H]1NC(=O)[C@@H]1CCCN1C(=O)[C@@H](NC(=O)c1ccc(N)c(Cl)c1)C(C)(C)C` (some centres undefined), the Potency result in assay [1] and in assay [2] was “inactive” each time. For the same compound, the Potency in assay [3] was 1.87 µM (active); in assay [4] it was 0.118 µM (active); in assay [5], 14.8 µM (active).
Consider `Cc1nnc(C(C)C)n1C1C[C@H]2CC[C@@H](C1)N2CC[C@H](NC(=O)C1CCC(F)(F)CC1)c1ccccc1` (some centres undefined), for which the Potency result in assay [1], in assay [2] and in assay [3] was “inactive” throughout. The Potency in assay [4] was 14.8 µM (active); in assay [5], 4.18 µM (active).
Consider `O=c1c(O)c(-c2ccc(O)cc2)oc2cc(O)cc(O)c12`, for which the Potency entry in assay [1] and in assay [2] was “inactive” each time. The results for the Potency in assay [3], in assay [4] and in assay [5] were 14.8 µM (active), 14.8 µM (active) and 11.8 µM (active), respectively.
Regarding `O=C(CCc1ccc(O)cc1)c1c(O)cc(O)cc1O[C@@H]1O[C@H](CO)[C@H](O)[C@H](O)[C@H]1O`, the Potency result in assay [1], in assay [2], in assay [3] and in assay [4] was “inactive” in each case.
As for `CC(=NNC(=S)N1CCC1)c1ccccn1`, the Potency in assay [1] is 16.6 µM (active); in assay [3] it was 0.0209 µM (active); in assay [4] it was 0.0037 µM (active); in assay [5] it was 0.0013 µM (active).
Take `COc1cccc([C@@H](C)NCCCc2ccccc2Cl)c1`: the Potency result in assay [1] and in assay [2] was “inactive” in each case. For the same compound, the Potency in assay [5] is 11.8 µM (active).
Take `COc1cc2ncnc(-n3nc(-c4ccccn4)nc3N)c2cc1OC`: the Potency entry in assay [1] is “inactive”. Also, the Potency in assay [3] was 14.8 µM (active); in assay [4] it was 3.72 µM (active); in assay [5], 4.69 µM (active).
The like results for `COc1ccc(-c2coc3cc(O)ccc3c2=O)cc1` were, in that order, “inactive”, “inactive”, “inactive” and “inactive”.
Take `c1ccc2c(Cc3c[nH]c4ccccc34)c[nH]c2c1`: the Potency result in assay [1] was “inactive”. Besides, the Potency was 3.72 µM (active) in assay [6], 2.35 µM (active) in assay [4] and 0.833 µM (active) in assay [5].
`CO[C@@H](C(=O)N1Cc2[nH]nc(NC(=O)c3ccc(N4CCN(C)CC4)cc3)c2C1)c1ccccc1`: the Potency result in assay [1] was “inactive”. Also, the Potency is 0.187 µM (active) in assay [3], 5.9 µM (active) in assay [4] and 0.118 µM (active) in assay [5].
Regarding `NC(=O)[C@@H](CCC(F)(F)F)N(Cc1ccc(-c2ncon2)cc1F)S(=O)(=O)c1ccc(Cl)cc1`, the Potency entry in assay [1] and in assay [2] was “inactive” in each case. Moreover, the Potency in assay [5] is 23.5 µM (active).
`CC[C@@H]1C=C(C)C[C@H](C)C[C@H](OC)[C@H]2O[C@@](O)(C(=O)C(=O)N3CCCC[C@@H]3C(=O)O[C@H](C(C)=C[C@@H]3CC[C@H](Cl)[C@H](OC)C3)[C@H](C)[C@@H](O)CC1=O)[C@H](C)C[C@H]2OC`: the Potency in assay [1] is 23.5 µM (active); in assay [5], 11.8 µM (active). In addition, in assay [6], the Potency entry is “inactive”.
Take `N#C[C@H]1C[C@H]2C[C@@H]2N1C(=O)[C@@H](N)C12CC3CC(CC(O)(C3)C1)C2`: the Potency result in assay [1], in assay [6], in assay [3] and in assay [4] was “inactive” throughout.
Consider `Nc1nc(F)nc2c1ncn2[C@@H]1O[C@H](COP(=O)(O)O)[C@@H](O)[C@H]1O`, for which the Potency entry in assay [1] is “inactive”. For the same compound, the Potency in assay [6] was 4.69 µM (active); in assay [3], 0.662 µM (active); in assay [4], 14.8 µM (active); in assay [5], 0.264 µM (active).
The like results for `NC(CO)(CO)CCc1ccc(Sc2cccc(OCc3ccccc3)c2)cc1Cl` were, in that order, 9.35 µM (active), 23.5 µM (active), 18.7 µM (active), 14.8 µM (active) and 2.64 µM (active).
Consider `CO[C@H]1C[C@@H]2CC[C@@H](C)[C@@](O)(O2)C(=O)C(=O)N2CCCC[C@@H]2C(=O)O[C@H]([C@H](C)C[C@@H]2CC[C@H](OP(C)(C)=O)[C@H](OC)C2)CC(=O)[C@H](C)C=C(C)[C@@H](O)[C@@H](OC)C(=O)[C@H](C)C[C@H](C)C=CC=CC=C1C`, for which the Potency result in assay [1], in assay [6] and in assay [4] was “inactive” throughout.
Take `O=C(NOCC(O)CO)c1cc(Br)c(F)c(F)c1Nc1ccc(I)cc1F` (centres undefined): the Potency entry in assay [1] and in assay [3] was “inactive” throughout. Also, the Potency in assay [6] was 14.8 µM (active); in assay [5], 0.132 µM (active).
In the case of `Cn1cc(C=C2C(=O)Nc3cccnc32)c2ccccc21`, the Potency result in assay [1], in assay [6] and in assay [3] was “inactive” in each case.
Turning to `CC(C)(C(=O)NCC(F)(F)C(F)(F)F)C(=O)N[C@@H]1C(=O)Nc2ccccc2-c2ccccc21`, the Potency entry in assay [1] was “inactive”. Moreover, the Potency in assay [6] is 18.7 µM (active); in assay [3], 1.05 µM (active); in assay [4] it was 0.0935 µM (active); in assay [5] it was 3.72 µM (active).
As to `COc1cc(O)c2c(c1)C(=O)c1cc(C)cc(O)c1C2=O`, the Potency entry in assay [1], in assay [6], in assay [3], in assay [4] and in assay [5] was “inactive” throughout.
On to `CNC1CCC(N(Cc2cccc(-c3ccncc3)c2)C(=O)c2sc3c(F)ccc(F)c3c2Cl)CC1` (centres undefined), for which the Potency in assay [1] is 10.5 µM (active); in assay [5], 1.18 µM (active). In assay [2], the Potency entry is “inactive”.
